# The entries come from a sample that favours hits as a whole.
# TTR transcr act – increases transthyretin transcription; hit rate 1.3% among 92,000; SH-SY5Y TTR promoter Gaussia luciferase, luminescence; 100% = recombinant luciferase protein wells; activation, % at 16.7 µM; AID 1117267;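 active = activation above the mean of all tested compounds plus 3 SD, cut at about 9.5% in these data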;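 note: cells exposed to compounds for one day before reading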
# TTR inh HuH7 – counter-screen for TTR activators: TTR transcription inhibitors in HuH7 cells; shares compounds with TTR transcr act; hit rate 4% among 1,100; HuH7 TTR promoter-Gaussia luciferase reporter, luminescence; inhibition, % at 16.7 µM;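 active = average inhibition above the solvent-only control wells' mean plus 3 SD, cut at about 15% in these data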;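 note: inhibitors lower well luminescence so higher value means more inhibition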
# TTR up confirm – human TTR transcription activation, confirmation; shares compounds with TTR transcr act; SHSY5Y TTR promoter Gaussia luciferase, luminescence; 100% = purified Lucia enzyme wells, no cells; activation, % at 16.7 µM; 1,100 tested, under 10 active;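 active = mean activation above a set limit taken from the earlier primary screen, cut at about 11% in these data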
# Hits are given with their value; i = inactive.
SMILES,TTR transcr act,others
CCCC(=O)OCC(=O)Nc1ccccc1C#N,i,
O=C(NCc1ccccn1)[C@@H]1CCCN1C(=O)[C@@H]1CCCN1C(=O)c1cccs1,i,
COc1cc(C2NC(=O)C(C#N)=C(Nc3cccc(C)c3)S2)ccc1O (stereo not drawn),i,
Cc1ccccc1Nc1nc2ccccc2n1C(C)C,i,
CCSc1nc2ccccc2n1CC(N)=O,i,
CCOc1ccc(-c2cc(C(C)=O)c3n(c2=O)CCC3)cc1,i,
CCOC(=O)C1CCN(CC(O)COC(CC)c2ccccc2)CC1 (stereo not drawn),i,
O=C1CCC(=O)N1c1ccccc1,i,
Cn1c(CCc2ccccc2)nnc1SCC(=O)N1CCOCC1,i,
CS(=O)(=O)c1ccc(-c2sc3ccccc3c2C(=O)N2CCN(c3ccc(F)cc3)CC2)cc1,i,
CC1(c2nnc(Cc3ccccc3)o2)CC(c2cccc(F)c2)=NO1 (stereo not drawn),i,
O=C(Cc1cccc(C(F)(F)F)c1)NCc1ccc(Cl)cc1,i,
CCCNC(=O)N[C@H]1C=C[C@H](CC(=O)OC)O[C@@H]1CO,i,
CCC(C)C(=O)Nc1ccc(OC)cc1OC (stereo not drawn),i,
CC(c1ccccc1C(O)(c1ccccc1)c1ccccc1)N(C)C (stereo not drawn),i,
CCCCNC(=O)O[C@H]1CC[C@@]23CCCN2C(=O)CCC[C@H]3C1,i,
O=C(Nc1ccc(Cl)cc1)c1cc(Br)ccc1OCC(=O)N1CCOCC1,i,
COC(=O)[C@]12C[C@H](CC(=O)NCc3cccs3)C(=O)N(CCC3=CCCCC3)C1=C[C@H](C1CCCC1)O[C@@H]2C,i,
CC(C)(C)C(=O)CNCC(=O)C(C)(C)C,i,
COC(=O)CN1C(=O)N(c2ccccc2)C(N(O)C(=O)Nc2ccccc2)C1(C)C (stereo not drawn),i,
S=c1[nH]nc(-c2cc(-c3ccccc3)n[nH]2)n1/N=C/c1ccccc1,11,TTR inh HuH7=i;TTR up confirm=i
O=C(Nc1ccccc1)c1ccn[nH]1,15,TTR inh HuH7=i;TTR up confirm=i
CC(C(=O)NC(C)(C)C)N1C(=O)c2cccc3cccc(c23)C1=O (stereo not drawn),i,
CCCC[C@H](C(=O)N(C)c1ccccc1)[C@@H](O)c1ccc(Cl)cc1,i,
CCC(C)NC(=S)N(Cc1cc2cc(C)ccc2n2nnnc12)CC(C)(C)NC(C)C (stereo not drawn),i,
SMILES,TTR transcr act,others
COc1c(O)cccc1[C@@H](O)C1CCN(CCc2ccc(F)cc2)CC1,70,TTR inh HuH7=i;TTR up confirm=i
O=Cc1ccccc1-c1cn(CN2C(=O)c3ccccc3C2=O)nn1,i,
CC1CCCC(C)N1C(=O)COC(=O)c1nn(C)c(=O)c2ccccc12 (stereo not drawn),i,
COc1ccc(C(=S)N2CCCC2)cc1Br,i,
Clc1ccccc1CN1CCN(/N=C/C=C/c2ccco2)CC1,i,
Fc1ccc(Cn2ccc3ccc(-c4ccc5ccn(Cc6ccccc6)c5c4)cc32)cc1,i,
COCCN(CC(=O)Nc1cccc(C)c1C)C(=O)c1ccc(S(=O)(=O)N2CCOCC2)cc1,9.8,TTR inh HuH7=i;TTR up confirm=i
CCn1c(C(O)c2cccc(OC)c2OC)nc2ccccc21 (stereo not drawn),i,
O=C(N[C@H]1CC[C@@H]2SC[C@@H](C(=O)O)N2C1=O)OCC1c2ccccc2-c2ccccc21,i,
COC(=O)[C@@]12CCCCC=C1N(CCc1ccc(Cl)cc1)C(=O)[C@H]2CC(=O)NCc1cccc(C(F)(F)F)c1,i,
O=C(NC1CC1)C(Cl)c1ccccc1 (stereo not drawn),i,
CC(=O)Nc1ccc(S(=O)(=O)N2CCN=C2SCc2cccnc2)cc1,i,
CCOC(=O)[C@]12CCCC=C1N(Cc1ccc(OC)cc1)C(=O)[C@@H]2CC(=O)NCc1ccc(C)o1,i,
Cc1ccccc1CN1CCN(S(=O)(=O)c2cccc3nsnc23)CC1,12,TTR inh HuH7=i;TTR up confirm=i
CC(OC(=O)COc1ccccc1)C(=O)NC1CCCC1 (stereo not drawn),i,
Cc1nc(N2CCN(C(=O)COc3ccccc3C)CC2)c2c3c(sc2n1)CCCC3,i,
COc1cc(C(=O)Nc2cccc(-n3cnnn3)c2)cc(OC)c1OC,i,
O=C(OCC#CCSc1nnc(-c2ccc(F)cc2)o1)c1ccc(F)cc1,i,
Cc1cc(C)cc(OCC(=O)O/N=C(\N)c2ccccn2)c1,i,
COc1cc(SC)ccc1C(=O)NCc1ccc(C)cc1,i,
CC(C)C[C@H]1CNC(=O)C(=O)N1C[C@H](C)NC(=O)Cc1ccccc1,15,TTR inh HuH7=i;TTR up confirm=i
CCc1ccc(N(C(=O)c2csnn2)C(C(=O)NC(C)(C)CC)c2ccccn2)cc1 (stereo not drawn),i,
COc1cccc(NC(=O)N2CCN(c3nc(-c4cccc(OC)c4)cs3)CC2)c1,i,
CCOc1ccc(NC(=O)c2sc3nc(N4CCOCC4)c4c(c3c2N)CC(C)(C)OC4)cc1,i,
COC(=O)C[C@H]1CC[C@H]2[C@H](COc3ccc(NS(=O)(=O)c4cccc(OC)c4)cc3C(=O)N2C)O1,i,
SMILES,TTR transcr act,others
Cc1ccc(OCC(O)CN2CCN(c3ccccn3)CC2)c(C)c1 (stereo not drawn),i,
CN(C)CCCNC(=O)c1cc(C(=O)C2CCCCC2)c[nH]1,i,
COc1ccc(CN(C)CC(=O)NC(=O)Nc2ccccc2F)cc1,11,TTR inh HuH7=i;TTR up confirm=i
O=C(COC(=O)COc1ccccc1)NC1CCS(=O)(=O)C1 (stereo not drawn),i,
O=C(NCc1nc2ccccc2[nH]1)C1=C[C@H](C2CC2)C[C@H](OCCCCO)O1,10.1,TTR inh HuH7=i;TTR up confirm=i
CN(C)S(=O)(=O)c1cccc(NC(=O)COC(=O)CCOc2ccccc2)c1,i,
CSc1nc(NCC(C)C)nc(N2CCOCC2)n1,14.8,TTR inh HuH7=i;TTR up confirm=i
C[C@@H]1CN([C@@H](C)CO)C(=O)CCCn2cc(nn2)CO[C@H]1CN(C)C(=O)Nc1ccc(-c2cccs2)cc1,i,
O=C(c1cccs1)N1C[C@H](O)[C@@H](n2cc(-c3ccc(F)cc3)nn2)C[C@@H]1c1ccccc1,i,
CC(=O)c1ccc(NC(=O)CCc2c(C)nn(-c3ccc(N4CCOCC4)nn3)c2C)cc1,i,
O=C(COC(=O)/C=C/c1ccc(F)cc1)NC1CCCC1,i,
CCOC(=O)CCCCCCCCC(=O)Nc1ccc(-n2[nH]c(=O)cc2C)cc1,i,
COP(=O)(CC(=O)O)C(CC(C)C)NC(=O)OCc1ccccc1 (stereo not drawn),i,
O=C(Nc1ccc(F)cc1)OCc1cn(Cc2cccc(F)c2F)nn1,i,
Cc1ccccc1OCCn1c(=S)[nH]c2ccccc21,i,
CCC(c1nnnn1Cc1ccco1)N(Cc1cc2cc(C)cc(C)c2[nH]c1=O)CC1CCCO1 (stereo not drawn),18,TTR inh HuH7=i;TTR up confirm=i
O=C(COC(=O)c1ccc(O)cc1O)Nc1ccc2ccccc2c1,21.2,TTR inh HuH7=i;TTR up confirm=i
COc1ccccc1OCc1csc(N)n1,24,TTR inh HuH7=i;TTR up confirm=i
O=C(Nc1cccc(C(=O)Nc2ccc(Br)cc2)c1)c1ccccc1,i,
Cc1ccc([N+](=O)[O-])cc1N=C(c1cccc([N+](=O)[O-])c1)N1CCOCC1,15,TTR inh HuH7=i;TTR up confirm=i
COc1ccc(/C=C/C(=O)OCc2csc(-c3ccccc3)n2)cc1OC,i,
CCCCCCCCN1C(=O)[C@@H](CC(=O)NCCCN2CCCC2=O)C[C@@]2(C(=O)OC)C1=C[C@H](C(C)C)O[C@@H]2C1CC1,i,
